We go through 28 compounds from the supplement of paper PMC13380429.

Values without a mark were called inactive.

This experiment deals with Vero E6 infected with SARS-CoV-2. Nature of the experiment: inhibition of SARS-CoV-2 cytopathic effect; higher = more antiviral protection, active = above 15. The following applies: 48 h. In general terms: Damage to the host cells serves as the signal in cytopathic effect assays.

Regarding `C#Cc1cnc2nc(O)n(C(CC)CC)c2n1` [tirasemtiv], the “inhibition of SARS-CoV-2 cytopathic effect” value (from here on “inhibition”) is, setting by setting: (1 nM) 1.57%; (8.33 nM) -0.65%; (100 nM) 1.78%; (833.33 nM) 2.57%; (10000 nM) -1.21%.

In the case of `CC(C)[C@](O)(c1ccc2cc(OC(F)F)c(OC(F)F)cc2c1)c1c[nH]nn1`, the “inhibition” value is -0.91% (1 nM); 2.28% (8.33 nM); 2.85% (100 nM); 5.3% (833.33 nM); 6.8% (10000 nM).

Consider `O=C(CN1CCN(Cc2ccc3c(c2)OCO3)CC1)N1c2ccccc2Sc2ccccc21` [fenoverine], for which the “inhibition” value (1 nM) is 0.16%; the “inhibition” value (8.33 nM) is -2.81%; the “inhibition” value (100 nM) was 4.98%; the “inhibition” value (833.33 nM) is -0.47%; the “inhibition” value (10000 nM) was -3.71%.

For the compound `O=c1[nH]c(=O)n([C@H]2C[C@H](O)[C@@H](CO)O2)cc1Br` [broxuridine], the “inhibition” value (1 nM) was 1.7%; the “inhibition” value (8.33 nM) was 1.06%; the “inhibition” value (100 nM) was 1.08%; the “inhibition” value (833.33 nM) is 3.59%; the “inhibition” value (10000 nM) is 0.04%.

With `O=C(N[C@H]1CCN(C(=O)c2cc(C(F)(F)F)cc(C(F)(F)F)c2)[C@H](Cc2ccc(Cl)cc2)C1)c1ccnc2ccccc12`, the “inhibition” value by setting is: (1 nM) -1.66%; (8.33 nM) -1.32%; (100 nM) 1.01%; (833.33 nM) 2.87%; (10000 nM) 0.89%.

Turning to `CCCc1cc(C)[nH]c(=O)c1CNC(=O)c1cc(-c2ccc(N3CCN(C(C)C)CC3)nc2)cc2c1cnn2C(C)C`, the “inhibition” value was -1.83% (1 nM); 1% (8.33 nM); -2.55% (100 nM); -0.64% (833.33 nM); 42.3% (active) (10000 nM).

For `CN1CCN(C(=O)C2C(C(=O)O)[C@H]3CC[C@@H]2O3)CC1` (stereo not given in full), the “inhibition” value is -1.86% (1 nM); 0.2% (8.33 nM); 0.49% (100 nM); 0.2% (833.33 nM); -0.43% (10000 nM).

`C[C@@H]1CN(c2c(F)c(F)c3c(=O)c(C(=O)O)cn(C4CC4)c3c2F)C[C@H](C)N1` [orbifloxacin]: the “inhibition” value (1 nM) is -6.82%; the “inhibition” value (8.33 nM) was -2.82%; the “inhibition” value (100 nM) was -5.64%; the “inhibition” value (833.33 nM) is -4.29%; the “inhibition” value (10000 nM) is -4.52%.

Regarding `CSc1ccc([C@H]2CN3CCC[C@H]3c3ccccc32)cc1` (racemic), the “inhibition” value was 3.1% (1 nM); 1.05% (8.33 nM); 2.84% (100 nM); 3.32% (833.33 nM); 1.44% (10000 nM).

Turning to `CCCCCNCC(N)=O` [milacemide], the “inhibition” value runs as follows: (1 nM) 1.56%; (8.33 nM) -1.78%; (100 nM) 2.01%; (833.33 nM) 2.58%; (10000 nM) -0.4%.

For `Cc1cccc(C)c1NC(=O)c1ccccc1C(=O)O` [ftaxilide], the “inhibition” value is -0.49% (1 nM); 0.92% (8.33 nM); -1.2% (100 nM); 0.63% (833.33 nM); 1.39% (10000 nM).

Regarding `CC(C)(O)[C@@H]1[C@H]2OC(=O)[C@@H]1[C@]1(O)C[C@H]3O[C@]34C(=O)O[C@H]2[C@]14C` [picrotin], the “inhibition” value by setting is: (1 nM) -0.34%; (8.33 nM) 1.31%; (100 nM) 1.26%; (833.33 nM) -0.13%; (10000 nM) 3.22%.

Regarding `Cc1ccc(/C=C2\CNC/C(=C\c3ccc(C)cc3)C2=O)cc1`, the “inhibition” value is, setting by setting: (1 nM) -3.15%; (8.33 nM) -1.97%; (100 nM) -0.54%; (833.33 nM) -0.34%; (10000 nM) 0.13%.

As to `O=C(O)c1ccc(/C=C2\SC(=S)N(c3cccc(C(F)(F)F)c3)C2=O)cc1`, the “inhibition” value runs as follows: (1 nM) -0.08%; (8.33 nM) -0.83%; (100 nM) -2.17%; (833.33 nM) -1.38%; (10000 nM) -0.46%.

For the compound `CC(C)(C)c1ccc(/C=C/C(=O)Nc2ccc3c(c2)OCCO3)cc1`, the “inhibition” value is -2.25% (1 nM); 0.94% (8.33 nM); 1.24% (100 nM); -0.32% (833.33 nM); -0.3% (10000 nM).

With `CCC/N=C1\S/C(=C\c2ccc(OC[C@H](O)CO)c(Cl)c2)C(=O)N1c1ccccc1C` [ponesimod], the “inhibition” value is -1.82% (1 nM); -0.6% (8.33 nM); -2.77% (100 nM); -2.51% (833.33 nM); -0.58% (10000 nM).

As for `CN[C@H]1CC[C@@H](c2ccc(Cl)c(Cl)c2)c2ccccc21`, the “inhibition” value was -7.46% (1 nM); 3.54% (8.33 nM); 8.81% (100 nM); -0.02% (833.33 nM); 12.1% (10000 nM).

On to `CC(C)[C@H]1[C@@H]2CC[C@@H](C2)[C@@H]1N`, for which the “inhibition” value runs as follows: (1 nM) 0.17%; (8.33 nM) 2.01%; (100 nM) 5.77%; (833.33 nM) 6.62%; (10000 nM) 4.27%.

On to `CC(=O)OC[C@H]1O[C@@H]([S-])[C@H](OC(C)=O)[C@@H](OC(C)=O)[C@@H]1OC(C)=O.CCP(CC)CC.[Au+]` [auranofin], for which the “inhibition” value was 3.21% (1 nM); 4.4% (8.33 nM); 7.71% (100 nM); 18.4% (active) (833.33 nM); -21.1% (10000 nM).

With `O=C(O[C@H]1CN2CCC1CC2)N(Cc1cc(F)c(F)c(F)c1)c1cccc(F)c1` [tarafenacin], the “inhibition” value (1 nM) is 1.69%; the “inhibition” value (8.33 nM) is -0.35%; the “inhibition” value (100 nM) was 2.28%; the “inhibition” value (833.33 nM) was -1.46%; the “inhibition” value (10000 nM) is -7.54%.

As for `O=C(O)[C@H]1O[C@@H](Oc2cc3oc(-c4ccccc4)cc(=O)c3c(O)c2O)[C@H](O)[C@@H](O)[C@@H]1O` [baicalin], the “inhibition” value is, setting by setting: (1 nM) 2.44%; (8.33 nM) -0.79%; (100 nM) -1.89%; (833.33 nM) -5.03%; (10000 nM) 2.97%.

As to `Cc1cc(C(=O)Nc2cc(Oc3ccc4nc(NC(=O)C5CC5)cn4n3)ccc2C)n(C)n1`, the “inhibition” value was -0.96% (1 nM); -3.26% (8.33 nM); -4.84% (100 nM); -7.63% (833.33 nM); -4.87% (10000 nM).

With `Cc1cn(-c2cc(NC(=O)c3ccc(C)c(Nc4nccc(-c5cccnc5)n4)c3)cc(C(F)(F)F)c2)cn1` [nilotinib], the “inhibition” value is 3.96% (1 nM); 3.56% (8.33 nM); 3.11% (100 nM); 5.24% (833.33 nM); 6.03% (10000 nM).

With `O=C(O)CCC(=O)C(=O)O` [2-oxoglutaric-acid], the “inhibition” value (1 nM) was -3.15%; the “inhibition” value (8.33 nM) is -0.14%; the “inhibition” value (100 nM) was 1.87%; the “inhibition” value (833.33 nM) is 0.16%; the “inhibition” value (10000 nM) is -2.21%.

Consider `Cc1ccc(C[N+](C)(C)C)o1` [5-methylfurmethiodide], for which the “inhibition” value is, setting by setting: (1 nM) -1.33%; (8.33 nM) -0.75%; (100 nM) -0.64%; (833.33 nM) -0.84%; (10000 nM) 0.7%.

In the case of `CCc1cc2c(s1)-n1c(C)nnc1CN=C2c1ccccc1Cl` [etizolam], the “inhibition” value reads like this: (1 nM) 2.37%; (8.33 nM) 2.54%; (100 nM) -2.3%; (833.33 nM) 3.16%; (10000 nM) 2.75%.

For the compound `c1ccc2c(c1)CN1CCCC1=N2` [desoxypeganine], the “inhibition” value (1 nM) is -4.75%; the “inhibition” value (8.33 nM) was -3.18%; the “inhibition” value (100 nM) was -1.21%; the “inhibition” value (833.33 nM) is -2.32%; the “inhibition” value (10000 nM) is -1.54%.

For the compound `Nc1cc(C(F)(F)F)c(-c2cc(N3CCOCC3)nc(N3CCOCC3)n2)cn1` [buparlisib], the “inhibition” value reads like this: (1 nM) 2.05%; (8.33 nM) 0.38%; (100 nM) -0.73%; (833.33 nM) -3.58%; (10000 nM) -12.6%.
